Among all 320,000 compounds or so, about 2,100 (0.66%) were called active. Not shown: some 53% with an inconclusive outcome. Calls come from the whole dose curve; as a rule, active = well fitted inhibition curve with a large enough effect in the signal ratio, with a control signal flat (not every such curve was filed as active); inconclusive = small, poorly fitted or top-dose-only effect, or effect the other way, or a change in a side signal; inactive = flat fitted curve, though single readings scatter; the % refers to the signal ratio. This excerpt belongs to a sample that is enriched for actives.
Experiment: qHTS Assay for Lipid Storage Modulators in Drosophila S3 Cells;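 for cell number change: cells counted by Cell Tracker Red CMTPX staining in the red channel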; for lipid storage change, negative = inhibition: % is set by controls: 0 for no effect and ±100 for the full control effect
Conditions: BODIPY lipid droplet fluorescence, 18-24 h, cells fed with added oleic acid; cell number change: measured here: cell count max response; series mostly up to 46.1 µM; lipid storage change, negative = inhibition: at the top concentration
Method in brief: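 Drosophila S3 cells loaded with oleic acid (400 uM, as added) and compounds at several concentrations; lipid droplets imaged by 488-nm laser-scanning cytometry, 500–530 nm intensity and object ratio to cell channel. Percent activity normalized to 20 uM Triacsin C.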
Potency is the fitted concentration of half-maximal effect.

| SMILES | lipid storage change, negative = inhibition | cell number change | outcome | Potency |
| --- | --- | --- | --- | --- |
| CCS(=O)(=O)c1ncc(Cl)c(C(=O)Nc2ccc(S(=O)(=O)N3CCCC(C)C3)cc2)n1 (stereo not drawn) |  | -27.2% |  | 0.146 µM (active) |
| Cc1cccc(OC2CCN(Cc3c(C(=O)N4CCCC4)nc4ccccn34)CC2)c1 | 28.5% (inactive) | 17.9% |  |  |
| COc1ccc(C(=O)Nc2cnc(NC(=O)c3cccs3)cc2C)cc1 | 25.6% (inactive) | -9.21% |  |  |
| CCCOC(=O)c1ccc(NC(=O)C2C3CCC(C3)C2C(=O)O)cc1 (stereo not drawn) |  | 2.97% | inactive |  |
| CC(C)CNC(=O)CN1C(=O)NC2(CCCc3ccccc32)C1=O (stereo not drawn) | -4.01% (inactive) | 7.92% |  |  |
| C/C(N)=C(/C#N)C(=O)CSc1nnc(-c2ccc3c(c2)OCO3)o1 |  | 22.5% | inactive |  |
| CC(C)(C)C1CCC(C(=O)Nc2ccc(N3CCOCC3)cc2N2CCOCC2)CC1 (stereo not drawn) |  | 2.76% |  | 0.0731 µM (active) |
| COc1ccc(Cl)cc1NC(=O)C(C)OC(=O)C1=NNC(=O)CC1 (stereo not drawn) | 13.5% (inactive) | -0.986% |  |  |
| CNC(=O)c1[nH]nc2c1CCc1ccccc1-2 | -1.15% (inactive) | 13.3% |  |  |
| CC1CN(S(=O)(=O)c2ccc(C(=O)Nc3nnc(-c4ccccn4)o3)cc2)CC(C)O1 (stereo not drawn) | -3.48% (inactive) | 10.4% |  |  |
| COc1ccc(NC(=O)CC(NCCc2ccccc2)C(=O)O)c(OC)c1 (stereo not drawn) | -5.38% (inactive) | 2.02% |  |  |
| CCOc1ccc(/C=N/n2nnnc2N)cc1O | -6.33% (inactive) | 23.4% |  |  |
| Cc1cccc(-c2nc3sc(C)cc3c(=O)o2)c1 |  | 1.66% | inactive |  |
| CCc1nnc(NC(=O)CSc2nnc(CSc3nc(C)cc(C)n3)o2)s1 | 7.1% (inactive) | 9.83% |  |  |
| O=C(CSc1ccccn1)N1CCN(c2ncc(C(F)(F)F)cc2Cl)CC1 | 4.42% (inactive) | 6.61% |  |  |
| COc1cccc(CNC(=O)c2cc(C3CC3)nc3c2cnn3C(C)C)c1 | -14.5% (inactive) | 5.87% |  |  |
| COc1ccc(/C=N/Nc2nc(-c3cccnc3)nc3ccccc23)cc1OC | -5.18% (inactive) | -0.944% |  |  |
| CCOC(=O)c1ccccc1NC(=S)N1CCC(C)CC1 | 29.6% (inactive) | -4.08% |  |  |
| COc1ccc(-c2cc(CNC(=O)CN3CCN(C)CC3)on2)cc1 |  | -114% |  | 4.11 µM (active) |
| CCc1ccc(NS(=O)(=O)c2ccc(OC)c3ncccc23)cc1 | 4.19% (inactive) | 5.2% |  |  |
| O=C(NCCc1ccccc1)C(=O)NN=C1CCCC1 |  | 6% |  | 29.1 µM (active) |
| CCOc1ccc(C(C)=O)cc1CN1C(=O)NC2(CCCCCC2)C1=O |  | 3.15% |  | 0.13 µM (active) |

| SMILES | lipid storage change, negative = inhibition | cell number change | outcome | Potency |
| --- | --- | --- | --- | --- |
| O=[N+]([O-])c1cccc(/C=N/NS(=O)(=O)c2ccccc2)c1 | -12.4% (inactive) | -12.3% |  |  |
| O=C(Cc1cccs1)N(Cc1ccco1)C1(C(=O)NC2CCCC2)CCCCC1 |  | -17% |  | 3.66 µM (active) |
| CN(Cc1c(C(=O)N/N=C/c2c(F)cccc2Cl)nnn1-c1nonc1N)c1ccccc1 | -3.49% (inactive) | 8.36% |  |  |
| c1ccc(CNc2nc(NCc3ccccc3)c3ccccc3n2)cc1 |  | -9.51% |  | 16.4 µM (active) |
| CC1=C(C(=O)OCC2CCCO2)C(c2cccc(O)c2)NC(=O)N1 (stereo not drawn) | 7.62% (inactive) | -24.8% |  |  |
| O=C(NCc1ccc(F)cc1)C1CCCN1C(=O)Nc1ccc(F)cc1 (stereo not drawn) | 10.1% (inactive) | 12.2% |  |  |
| O=C(Nc1nc2ccccc2s1)c1ccc([N+](=O)[O-])o1 | -7.57% (inactive) | 24.1% |  |  |
| CC12CCC(C(=O)Nc3ccccc3)(C(Br)C1=O)C2(C)C (stereo not drawn) |  | -7.13% | inactive |  |
| CN1C(=S)SC(C)(NO)C1(C)C (stereo not drawn) |  | -11.6% |  | 5.17 µM (active) |
| Cc1cc(C)cc(OC(=O)COc2ccccc2C)c1 | 0.642% (inactive) | 16.2% |  |  |
| Cn1cccc1C(=O)C(=O)Nc1ccccc1 | -9.72% (inactive) | -12.6% |  |  |
| CCOC(=O)c1sc(NC(=O)OC)c(C(=O)OC)c1C | -9.1% (inactive) | 11.2% |  |  |
| CCCCNC(=O)CN(c1cc(C(F)(F)F)ccc1Cl)S(C)(=O)=O | 2.61% (inactive) | 5.68% |  |  |
| COc1cccc(CNC(=O)COC(=O)c2nc(Cl)c(Cl)c(Cl)c2Cl)c1 |  | -29.4% |  | 14.6 µM (active) |
| CCCCC(=O)NC1(C(F)(F)F)C(=O)Nc2c1c(=O)n(C)c(=O)n2C (stereo not drawn) |  | -5.38% |  | 18.4 µM (active) |
| CCn1c(SCC(=O)Nc2sc3c(c2C#N)CCC(C(C)(C)C)C3)nnc1-c1ccco1 (stereo not drawn) | -2.66% (inactive) | -7.68% |  |  |
| O=C(Nc1ccc(Cl)cc1)C1C2CCC3C(CCC21)C3(Cl)Cl (stereo not drawn) | 14.4% (inactive) | -4.94% |  |  |
| CCn1cnc2c1c(=O)n(CC(=O)OC(C)C(N)=O)c(=O)n2Cc1ccccc1 (stereo not drawn) | -5.23% (inactive) | 10.8% |  |  |
| CC(C#N)Sc1nnc(-c2ccccc2F)n1C1CC1 (stereo not drawn) |  | 7.26% | inactive |  |
| CCOc1cc(/C=C/c2cccc[n+]2C)ccc1OCC(=O)Nc1ccc(C)cc1 |  | 2.56% | inactive |  |
| CC(C)N1C(=O)S/C(=C/c2cccnc2)C1=O | -20.1% (inactive) | 16.4% |  |  |
| COc1ccc(NC(=O)C2CCCN2C(=O)NCc2ccccc2)c(OC)c1 (stereo not drawn) |  | -2.72% | inactive |  |

From PubChem BioAssay AID2685 (National Center for Advancing Translational Sciences (NCATS), 2010)
